# In PubChem BioAssay (EPA / NIEHS):
# “And” between values parts separate entries of the source, which are not always exact repeats. Equal values may be shown once. Inconclusive results are not listed. Some compounds were tested as several samples or in several runs, with calls that do not always agree. The source made the active and inactive calls. Rule for the calls: active = hit-call score of the fitted dose curve at least 0.9, where 1 is the maximum; inconclusive = response in the unintended direction; inactive = score below 0.9.
# Tests used:
# [1] = ACEA_AR_antagonist_AUC_viability: ACEA Biosciences xCELLigence Real-Time Cell Analysis on Androgen Receptor Antagonism for Viability (AID 2283776);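 note: 22Rv1 human prostate cancer cells growing on impedance electrode plates; area under impedance growth curve at 80 h after dosing as viability; hits lower the growth signal relative to DMSO meaning cytotoxicity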
# How it was run: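 22Rv1 prostate cells, continuous dosing up to 100 uM final (0.5% DMSO max), duplicate plates. Growth measured by impedance; AUC at 80 h, loss of signal vs DMSO.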
# [2] = ACEA_ER_AUC_viability: ACEA Biosciences xCELLigence Real-Time Cell Analysis on Estrogen Receptor Agonism for Viability (AID 2283782);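 note: hit means loss of impedance signal meaning reduced cell growth or viability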
# How it was run: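 Viability endpoint: reduced impedance area under the curve relative to DMSO, recorded by real-time electrode sensing over ~80 h of continuous exposure. Duplicate plates of T47D in hormone-depleted medium; eight concentrations, 1:4 dilutions, 100 uM maximum.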
# [3] = ACEA_AR_agonist_AUC_viability: ACEA Biosciences xCELLigence Real-Time Cell Analysis on Androgen Receptor Agonism for Viability (AID 2283775);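 for AC50: viability read 80 hours after compound addition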
# How it was run: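 Viability endpoint from xCELLigence impedance in 22Rv1 prostate cells at 80 h. Eight-point series, 100 uM maximum final.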
# AR (gene 367) = AR (gene 367) (UniProt P10275); assay: ACEA_AR_agonist_80hr: ACEA Biosciences xCELLigence Real-Time Cell Analysis on Androgen Receptor Agonism for Proliferation (AID 2283783);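 note: hits increase impedance growth signal above DMSO baseline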
# How it was run: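 Eight concentrations, 1:4 serial dilution from a 100 uM final top, in biological duplicate. Impedance-based real-time growth of 22Rv1 cells after overnight baseline, recorded hourly and read at 80 hours. Controls: testosterone, MG132, assay media.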
# [4] = target: Luciferin 4-monooxygenase (Photinus pyralis) (UniProt P08659); assay: CCTE_Simmons_QuantiLum_inhib_2: CCTE's Firefly Luciferase Inhibition Assay, Simmons Lab (AID 2283767)
# How it was run: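 Eight-point titrations of each chemical, 5 nM–87.5 uM final in 0.5% DMSO, were run in three biological replicates against recombinant luciferase for 30 min at 37C. Bioluminescence signal loss, read on reagent injection, gave the inhibition endpoint.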
# [5] = ATG_M_06_XSP2: Attagene TRANS-FACTORIAL Multi-Species (XSP2) HepG2 Assay for M06 Transcription Factor (Internal Marker) (AID 2283811);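 note: internal background marker reporter mRNA measured by RT-PCR and capillary electrophoresis; hits are increases in signal above the DMSO baseline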
# How it was run: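 Internal-marker reporter transcript, quantified by RT-PCR, 6-FAM labelling, HpaI digestion and capillary electrophoresis, 24 hours after dosing transfected HepG2 cells with 3 nM 6-alpha-fluorotestosterone and 1.5 nM norgestrel present; DMSO baseline.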
# [6] = tested on: turtle Estrogen Receptor (ERa), gene 101933533; assay: ATG_trERa_XSP2: Attagene TRANS-FACTORIAL Multi-Species (XSP2) HepG2 Assay for turtle Estrogen Receptor (ERa) (AID 2283812);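 note: actives raise reporter signal above DMSO so AC50 reflects agonist activity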
# How it was run: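 Readout is reporter mRNA quantified by RT-PCR with capillary electrophoresis after 24 h compound exposure, increase relative to DMSO. Uses transiently transfected human HepG2 liver cells carrying a chimeric turtle ERa-Gal4 receptor driving GAL4-UAS reporters.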
# [7] = target: Estrogen receptor beta (Homo sapiens) (UniProt Q92731); assay: ATG_hERb_XSP2: Attagene TRANS-FACTORIAL Multi-Species (XSP2) HepG2 Assay for human Estrogen Receptor (ERb) (AID 2283813);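 note: actives raise reporter mRNA above DMSO so AC50 reflects agonist induction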
# How it was run: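 Transient TRANS reporter system in HepG2: after 24 h of chemical, RNA is reverse-transcribed, reporter cDNA amplified, FAM-labelled and sized by capillary electrophoresis. Induction of the human ERb-Gal4 reporter is measured relative to DMSO.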
# [8] = target: zebrafish Estrogen Receptor (ER1), esr1 (gene 259252) (UniProt P57717); assay: ATG_zfER1_XSP2: Attagene TRANS-FACTORIAL Multi-Species (XSP2) HepG2 Assay for zebrafish Estrogen Receptor (ER1) (AID 2283816)
# How it was run: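 After 24 h compound exposure, RNA from transfected HepG2 cells was reverse-transcribed and reporter transcripts resolved by capillary electrophoresis. The TRANS format reads exogenous zebrafish ER1-Gal4 chimera activity on GAL4-UAS elements; gain of signal against DMSO.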
# [9] = target: chicken Estrogen Receptor (ERa), ESR1 (gene 396099) (UniProt P06212); assay: ATG_chERa_XSP2: Attagene TRANS-FACTORIAL Multi-Species (XSP2) HepG2 Assay for chicken Estrogen Receptor (ERa) (AID 2283817);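 note: actives raise reporter signal above DMSO so AC50 reflects ER activation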
# How it was run: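 Reporter mRNA induction read by RT-PCR, fluorescent labelling and capillary electrophoresis after 24 h exposure; positive-direction fit against DMSO baseline. HepG2 cells transfected with multiplexed GAL4-UAS units including chicken ERa chimera; medium contained 3 nM 6-alpha-fluorotestosterone plus 1.5 nM norgestrel.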
# [10] = tested on: zebrafish Estrogen Receptor (ER2a), gene 317734; assay: ATG_zfER2a_XSP2: Attagene TRANS-FACTORIAL Multi-Species (XSP2) HepG2 Assay for zebrafish Estrogen Receptor (ER2a) (AID 2283818);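 note: hits raise reporter mRNA so AC50 reflects activation of zebrafish ER2a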
# How it was run: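 Multiplexed trans-reporter readout: RT-PCR then capillary electrophoresis of reporter transcripts after 24 h compound treatment. Human HepG2 carries transfected zebrafish ER2a-Gal4 chimera; 3 nM 6-alpha-fluorotestosterone plus 1.5 nM norgestrel present. Induction scored against DMSO.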
# [11] = STM_H9_NormalizedViability: Cytotoxicity Assessment at 120 hours in the Stemina devTOX quickPredict H9 human embryonic stem cell (hESC)-based Assay (AID 2283784)
# How it was run: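 Here, H9 cells received test compound with daily medium renewal. Each plate included methotrexate references (1uM, 5 nM), 0.1% DMSO and media blanks; CellTiter-Fluor RFU was normalized to DMSO.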
# [12] = tested on: turtle Androgen Receptor (AR), gene 101947425; assay: ATG_trAR_XSP2: Attagene TRANS-FACTORIAL Multi-Species (XSP2) HepG2 Assay for turtle Androgen Receptor (AR) (AID 2283815)
# How it was run: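 Reporter transcripts were quantified via RT-PCR and capillary electrophoresis and fitted upward against DMSO. Transiently transfected human HepG2 cells carrying NR-Gal4 chimeras were exposed 24 h, with 3 nM 6-alpha-fluorotestosterone plus 1.5 nM norgestrel added.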
# Chain of AR (gene 367) (P10275 whole entry, looked up): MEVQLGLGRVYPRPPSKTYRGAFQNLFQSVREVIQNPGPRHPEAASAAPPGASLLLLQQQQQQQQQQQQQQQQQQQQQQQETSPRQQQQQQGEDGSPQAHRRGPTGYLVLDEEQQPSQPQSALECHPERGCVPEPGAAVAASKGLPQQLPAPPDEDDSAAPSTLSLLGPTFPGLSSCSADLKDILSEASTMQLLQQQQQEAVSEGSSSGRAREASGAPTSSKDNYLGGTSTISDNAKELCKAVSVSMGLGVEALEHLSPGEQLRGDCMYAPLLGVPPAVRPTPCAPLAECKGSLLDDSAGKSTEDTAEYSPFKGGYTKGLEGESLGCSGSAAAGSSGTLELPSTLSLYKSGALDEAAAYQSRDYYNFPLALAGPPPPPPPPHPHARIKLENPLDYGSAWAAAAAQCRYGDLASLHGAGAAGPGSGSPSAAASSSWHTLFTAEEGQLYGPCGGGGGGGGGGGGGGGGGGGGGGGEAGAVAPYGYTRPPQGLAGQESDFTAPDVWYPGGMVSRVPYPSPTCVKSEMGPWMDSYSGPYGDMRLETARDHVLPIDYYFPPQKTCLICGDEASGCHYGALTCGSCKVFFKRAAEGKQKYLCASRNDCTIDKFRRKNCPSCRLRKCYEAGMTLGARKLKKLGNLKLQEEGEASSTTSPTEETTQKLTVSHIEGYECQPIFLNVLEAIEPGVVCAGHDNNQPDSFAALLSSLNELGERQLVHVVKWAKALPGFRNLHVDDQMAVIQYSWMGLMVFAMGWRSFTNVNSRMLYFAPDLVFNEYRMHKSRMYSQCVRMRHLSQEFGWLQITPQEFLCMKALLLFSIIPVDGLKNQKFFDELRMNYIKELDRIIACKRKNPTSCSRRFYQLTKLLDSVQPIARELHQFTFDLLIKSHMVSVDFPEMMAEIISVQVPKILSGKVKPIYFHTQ
# Chain of zebrafish Estrogen Receptor (ER1), esr1 (gene 259252) (P57717 whole entry, looked up, the tested form may be a part): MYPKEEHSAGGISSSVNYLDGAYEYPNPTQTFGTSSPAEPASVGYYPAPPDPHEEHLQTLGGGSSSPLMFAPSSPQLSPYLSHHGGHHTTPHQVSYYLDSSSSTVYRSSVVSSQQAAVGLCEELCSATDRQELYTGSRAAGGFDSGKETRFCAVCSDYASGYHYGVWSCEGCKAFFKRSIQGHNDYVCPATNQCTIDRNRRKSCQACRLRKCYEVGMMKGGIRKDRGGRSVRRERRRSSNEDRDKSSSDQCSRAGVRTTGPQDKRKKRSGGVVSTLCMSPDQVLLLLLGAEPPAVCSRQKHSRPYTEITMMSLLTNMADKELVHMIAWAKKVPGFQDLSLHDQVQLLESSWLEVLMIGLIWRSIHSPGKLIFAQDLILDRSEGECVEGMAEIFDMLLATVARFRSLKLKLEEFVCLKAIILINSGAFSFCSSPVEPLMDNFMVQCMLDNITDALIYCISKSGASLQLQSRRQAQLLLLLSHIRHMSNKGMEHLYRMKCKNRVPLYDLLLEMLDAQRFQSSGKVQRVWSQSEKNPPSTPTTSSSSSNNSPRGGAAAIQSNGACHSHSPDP
# Chain of chicken Estrogen Receptor (ERa), ESR1 (gene 396099) (P06212 whole entry, looked up, the tested form may be a part): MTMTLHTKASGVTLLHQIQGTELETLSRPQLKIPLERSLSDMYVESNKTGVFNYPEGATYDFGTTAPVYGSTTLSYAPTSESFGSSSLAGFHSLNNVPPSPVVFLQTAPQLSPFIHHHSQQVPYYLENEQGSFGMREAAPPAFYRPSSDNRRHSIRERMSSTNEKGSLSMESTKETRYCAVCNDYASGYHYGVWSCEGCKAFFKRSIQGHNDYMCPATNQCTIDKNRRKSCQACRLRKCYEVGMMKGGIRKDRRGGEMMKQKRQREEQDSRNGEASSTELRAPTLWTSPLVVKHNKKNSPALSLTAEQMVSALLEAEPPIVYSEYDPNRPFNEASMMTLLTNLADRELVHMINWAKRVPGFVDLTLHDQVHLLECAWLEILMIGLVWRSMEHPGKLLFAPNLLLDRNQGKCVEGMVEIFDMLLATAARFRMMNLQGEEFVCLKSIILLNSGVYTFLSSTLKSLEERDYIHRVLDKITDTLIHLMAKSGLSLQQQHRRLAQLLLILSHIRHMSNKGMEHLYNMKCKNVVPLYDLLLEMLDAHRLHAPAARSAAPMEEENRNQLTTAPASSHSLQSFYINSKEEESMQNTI
# Chain of Estrogen receptor beta (Homo sapiens) (Q92731 whole entry, looked up, the tested form may be a part): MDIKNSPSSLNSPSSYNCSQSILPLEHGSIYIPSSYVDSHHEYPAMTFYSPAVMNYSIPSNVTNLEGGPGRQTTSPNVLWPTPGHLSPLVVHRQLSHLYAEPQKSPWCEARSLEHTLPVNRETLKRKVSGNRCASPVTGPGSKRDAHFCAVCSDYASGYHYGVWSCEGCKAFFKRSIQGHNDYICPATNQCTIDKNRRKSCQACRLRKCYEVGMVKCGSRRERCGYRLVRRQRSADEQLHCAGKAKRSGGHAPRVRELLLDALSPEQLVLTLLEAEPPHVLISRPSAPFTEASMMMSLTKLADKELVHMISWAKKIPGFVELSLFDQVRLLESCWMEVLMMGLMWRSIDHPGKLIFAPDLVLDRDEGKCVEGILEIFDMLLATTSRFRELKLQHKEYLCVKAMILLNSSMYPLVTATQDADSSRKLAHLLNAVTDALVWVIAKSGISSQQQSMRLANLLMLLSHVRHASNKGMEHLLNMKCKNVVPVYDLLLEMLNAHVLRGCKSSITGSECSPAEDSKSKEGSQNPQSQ
# Chain of Luciferin 4-monooxygenase (Photinus pyralis) (P08659 whole entry, looked up): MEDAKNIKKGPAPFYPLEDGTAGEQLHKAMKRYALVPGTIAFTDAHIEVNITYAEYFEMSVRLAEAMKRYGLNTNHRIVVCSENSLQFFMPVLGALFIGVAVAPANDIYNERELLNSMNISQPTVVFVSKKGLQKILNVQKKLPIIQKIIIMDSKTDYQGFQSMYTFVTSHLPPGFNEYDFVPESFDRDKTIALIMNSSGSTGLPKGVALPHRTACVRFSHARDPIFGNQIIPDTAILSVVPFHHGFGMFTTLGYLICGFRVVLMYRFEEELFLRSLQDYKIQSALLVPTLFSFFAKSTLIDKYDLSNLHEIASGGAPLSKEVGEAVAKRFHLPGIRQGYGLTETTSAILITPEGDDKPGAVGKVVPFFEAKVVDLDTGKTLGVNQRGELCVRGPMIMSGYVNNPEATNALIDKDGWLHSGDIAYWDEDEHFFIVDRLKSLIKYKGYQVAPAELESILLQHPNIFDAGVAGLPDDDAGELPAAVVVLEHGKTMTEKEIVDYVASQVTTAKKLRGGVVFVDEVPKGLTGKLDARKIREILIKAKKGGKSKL
structure (smiles),measurement,setting,value
O=CCCl,outcome,[1],inactive
same,AC50,[2],10.3 µM (active)
O=C(O)COc1ccc(Cl)cc1,outcome,[3],inactive
same,outcome,[2],inactive
O=C(NC(=O)c1c(F)cccc1F)Nc1cc(Cl)c(OC(F)(F)C(F)C(F)(F)F)cc1Cl (configuration not stated),AC50,[3],5.54 µM (active)
same,AC50,[1],5.68 µM (active)
same,AC50,[2],50 µM (active)
O=c1nc(O)n(Cl)c(=O)n1Cl,outcome,[3],inactive
same,outcome,[1],inactive
same,outcome,[2],inactive
Cc1cc(Cl)ccc1O,outcome,[1],inactive
same,outcome,[2],inactive
CC(C)=CC1C(C(=O)OCc2cccc(Oc3ccccc3)c2)C1(C)C (configuration not stated),outcome,[1],inactive
same,outcome,[2],inactive
COc1nn(C(=O)NS(=O)(=O)c2ccccc2OC(F)(F)F)c(=O)n1C,outcome,[3],inactive
same,outcome,[1],inactive
same,outcome,[2],inactive
CCN(CC)C(=O)C(Cl)=C(C)OP(=O)(OC)OC,AC50,[2],25.8 µM (active)
CCN(CCO)CCO,outcome,[3],inactive
same,outcome,[1],inactive
same,outcome,[2],inactive
C=CC(Cl)CCl (configuration not stated),outcome,[3],inactive
same,AC50,[1],4.53 µM (active)
same,outcome,AR (gene 367),inactive
CCOc1cc(C=O)ccc1O,outcome,[2],inactive
O=S1OC[C@@H]2[C@H](CO1)[C@]1(Cl)C(Cl)=C(Cl)[C@@]2(Cl)C1(Cl)Cl (some centres not stated),outcome,[3],inactive
same,outcome,[1],inactive
same,AC50,[2],50 µM (active)
CCOc1ccc(N)cc1,outcome,[4],inactive
same,outcome,[2],inactive
CC(O)(CS(=O)(=O)c1ccc(F)cc1)C(=O)Nc1ccc(C#N)c(C(F)(F)F)c1 (configuration not stated),AC50,[3],44 µM (active)
same,outcome,[3],inactive
same,AC50,[1],21.4 µM (active) and 9.65 µM (active)
same,outcome,[2],inactive
same,outcome,[5],inactive
same,outcome,[6],inactive
same,outcome,[7],inactive
same,outcome,[8],inactive
same,outcome,[9],inactive
same,outcome,[10],inactive
CCC[CH2][Sn]([CH2]CCC)([CH2]CCC)[CH2]CCC,AC50,[1],29.9 µM (active)
same,AC50,[2],22 µM (active)
CNC(=O)O/N=C/C(C)(C)S(C)(=O)=O,outcome,[3],inactive
same,outcome,[1],inactive
same,outcome,[2],inactive
CCOP(=S)(OCC)SCS(=O)(=O)C(C)(C)C,outcome,[4],inactive
same,outcome,[2],inactive
c1cc[c]([Sb]([c]2ccccc2)[c]2ccccc2)cc1,AC50,[2],50 µM (active)
CCOCn1c(-c2ccc(Cl)cc2)c(C#N)c(Br)c1C(F)(F)F,AC50,[3],6.93 µM (active)
same,AC50,[1],7.97 µM (active)
same,AC50,[2],50 µM (active)
O=[N+]([O-])c1ccc(Cl)c([N+](=O)[O-])c1,AC50,[3],22.3 µM (active)
same,AC50,[2],1.55 µM (active)
same,outcome,AR (gene 367),inactive
same,AC50,[11],16.5 µM (active)
N#CCCC(Br)(C#N)CBr (configuration not stated),outcome,[1],inactive
same,AC50,[2],10.9 µM (active)
same,AC50,[11],95.3 µM (active)
Cc1cc(Cl)ccc1OCCCC(=O)O,outcome,[3],inactive
same,outcome,[1],inactive
COCCl,outcome,[3],inactive
same,outcome,[1],inactive
same,outcome,[2],inactive
same,outcome,[6],inactive
same,outcome,[7],inactive
same,outcome,[12],inactive
same,outcome,[8],inactive
same,outcome,[9],inactive
same,AC50,[10],34.8 µM (active)
same,outcome,[10],inactive
CC(=Cc1ccccc1)[N+](=O)[O-],AC50,[3],13.5 µM (active)
same,AC50,[1],6.31 µM (active)
same,AC50,[2],11.5 µM (active)
O=C(O)COc1cc(Cl)c(Cl)cc1Cl,outcome,AR (gene 367),inactive
[Cl][Sn]([c]1ccccc1)([c]1ccccc1)[c]1ccccc1,outcome,[5],inactive
same,outcome,[9],inactive
O=c1oc2ccccc2c(O)c1C(CC(O)c1ccc(-c2ccc(Br)cc2)cc1)c1ccccc1 (configuration not stated),outcome,[8],inactive
